Reference: the supplement of paper PMC10849652
Of roughly 8,800 targets only a part is listed; those with a hit were picked by preference. About 0.5% of all pairs of compound and target were hits.

Legend:
Test in all cases: log2 fold change, soluble protein after heating vs DMSO (PISA); higher = thermal stabilisation; K562 lysate, 10 uM; active = over 0.2 and 3.5 SD of the protein, either way, in both replicates (recomputed)
erlotinib = compound: C#Cc1cccc(Nc2ncnc3cc(OCCOC)c(OCCOC)cc23)c1 [erlotinib]
Outline: (§1)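 Log-two fold change in thermal stability relative to solvent controls is reported from duplicates. For each sample, crude K562 extract from dounce-homogenised pellets in PBS pH 7.4 with 1 mM MgCl2, at 1 mg/mL protein, was treated with 10 μM compound for 30 min. Aliquots heated for 3 min across 48°C-58°C were pooled, brought to 0.5% NP-40 at 4°C and cleared at 21,000xg for 90 min. The supernatant was quantified by TMTpro 16plex LC-MS/MS with channel sums equalised.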

[1] = compound: C/C(=N\NC(=O)C1=CC(=CC=C1)S(=O)(=O)N2CCOCC2)/C3=C(C=CC(=C3)Cl)O
Outline: as §1

[2] = compound: C1=CC(=CC=C1C2=NC3=C(N2)C=C(C=C3)C(=O)N)OC4=CC=C(C=C4)Cl
Outline: as §1

[3] = compound: C1=CC2=C(C=CC(=C2)/C=C\3/C(=O)NC(=NCC4=CC=CS4)S3)N=C1
Outline: as §1

[4] = compound: C1=CC2=NC=CN=C2C=C1/C=C/3\C(=O)NC(=O)S3
Outline: as §1

[5] = compound: C1=CC=C(C=C1)C2=NC(=C(N2)C3=CC=NC=C3)C4=CC(=C(C=C4)Cl)O
Outline: as §1

[6] = compound: C1=CC=C2C(=C1)C3=NNC4=CC=CC(=C43)C2=O
Outline: as §1

[7] = compound: C1CCN(C1)C(=O)NC2=CC=CC(=C2)NC3=NC=C(C(=N3)NCCC4=CN=CN4)Br
Outline: as §1

[8] = compound: C1CN(CCC1(CC2=CC=C(C=C2)Cl)N)C3=NC=NC4=C3C=CN4
Outline: as §1

IRAK-1-4 Inhibitor I = compound: C1COCCN1CCN2C3=CC=CC=C3N=C2NC(=O)C4=CC(=CC=C4)[N+](=O)[O-] [IRAK-1-4 Inhibitor I]
Outline: as §1

ibrutinib = compound: C=CC(=O)N1CCC[C@@H](n2nc(-c3ccc(Oc4ccccc4)cc3)c3c(N)ncnc32)C1 [ibrutinib]
Outline: as §1

[9] = compound: CC(=O)c1cnc2ccc(-c3cc(Cl)c(O)c(Cl)c3)nc2c1N[C@H]1CC[C@H](CN(C)C)CC1
Outline: as §1

ralimetinib = compound: CC(C)(C)Cn1c(N)nc2ccc(-c3[nH]c(C(C)(C)C)nc3-c3ccc(F)cc3)nc21 [ralimetinib]
Outline: as §1

[10] = compound: CC(C)(O)CC(=O)NCCn1ccc2ncnc(Nc3ccc(Oc4cccc(C(F)(F)F)c4)c(Cl)c3)c21
Outline: as §1

[11] = compound: CC(C)C1=C2N=C(C=C(N2N=C1)NCC3=CC=CC=C3)NCCCCCCN
Outline: as §1

[12] = compound: CC1=C(C(CC(=O)N1)C2=CC=C(C=C2)C(F)(F)F)C(=O)NC3=C(C=C4C(=C3)C=NN4)F
Outline: as §1

[13] = compound: CC1=C(C2=C(C=C1)C(=O)C3=CC=CC=C3N2CCCN)C
Outline: as §1

[14] = compound: CC1=C(C=C(C=C1)NC(=O)C2=CC(=CC=C2)C(C)(C)C#N)NC3=CC4=C(C=C3)N=CN(C4=O)C
Outline: as §1

[15] = compound: CC1=C(C=C(C=C1)NC(=O)C2=CC(=CC=C2)N(C)C)NC(=O)C3=CC=C(C=C3)O
Outline: as §1

[16] = compound: CC1=CC=C(C=C1)SC2=C3C=C(SC3=CN=C2)C(=O)N
Outline: as §1

Measured: log2 fold change

CKAP2 (UniProt Q8WWK9)
Chain of UniProt Q8WWK9 (Q8WWK9 whole entry, looked up): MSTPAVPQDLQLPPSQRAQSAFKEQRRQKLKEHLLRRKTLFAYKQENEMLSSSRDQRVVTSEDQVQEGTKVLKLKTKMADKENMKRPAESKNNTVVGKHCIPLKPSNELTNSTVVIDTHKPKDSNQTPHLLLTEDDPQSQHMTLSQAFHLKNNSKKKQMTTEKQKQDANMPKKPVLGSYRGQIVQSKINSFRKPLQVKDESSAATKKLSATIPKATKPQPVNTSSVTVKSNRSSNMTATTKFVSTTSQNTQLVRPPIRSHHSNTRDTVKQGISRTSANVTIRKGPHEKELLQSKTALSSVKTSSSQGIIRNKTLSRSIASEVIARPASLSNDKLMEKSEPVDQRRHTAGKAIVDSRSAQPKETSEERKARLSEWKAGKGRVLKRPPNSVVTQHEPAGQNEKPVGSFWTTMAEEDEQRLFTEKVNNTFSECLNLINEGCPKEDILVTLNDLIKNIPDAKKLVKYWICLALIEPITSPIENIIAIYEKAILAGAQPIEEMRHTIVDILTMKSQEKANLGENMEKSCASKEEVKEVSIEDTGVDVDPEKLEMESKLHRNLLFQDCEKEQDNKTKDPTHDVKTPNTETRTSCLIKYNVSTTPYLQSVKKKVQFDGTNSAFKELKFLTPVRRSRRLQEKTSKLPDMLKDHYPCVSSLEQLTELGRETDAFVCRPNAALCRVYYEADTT
active: [6] -0.611
inactive: erlotinib 0 | [1] -0.158 | [2] -0.062 | [3] -0.148 | [4] -0.015 | [5] 0.006 | [7] -0.007 | [8] 0.046 | IRAK-1-4 Inhibitor I 0.014 | ibrutinib -0.065 | [9] -0.057 | ralimetinib -0.017 | [10] 0.016 | [11] -0.053 | [12] -0.012 | [13] -0.004 | [14] 0.003 | [15] -0.027 | [16] 0.03

DOCK8 (UniProt Q8NF50)
Chain of UniProt Q8NF50 (Q8NF50 whole entry, looked up): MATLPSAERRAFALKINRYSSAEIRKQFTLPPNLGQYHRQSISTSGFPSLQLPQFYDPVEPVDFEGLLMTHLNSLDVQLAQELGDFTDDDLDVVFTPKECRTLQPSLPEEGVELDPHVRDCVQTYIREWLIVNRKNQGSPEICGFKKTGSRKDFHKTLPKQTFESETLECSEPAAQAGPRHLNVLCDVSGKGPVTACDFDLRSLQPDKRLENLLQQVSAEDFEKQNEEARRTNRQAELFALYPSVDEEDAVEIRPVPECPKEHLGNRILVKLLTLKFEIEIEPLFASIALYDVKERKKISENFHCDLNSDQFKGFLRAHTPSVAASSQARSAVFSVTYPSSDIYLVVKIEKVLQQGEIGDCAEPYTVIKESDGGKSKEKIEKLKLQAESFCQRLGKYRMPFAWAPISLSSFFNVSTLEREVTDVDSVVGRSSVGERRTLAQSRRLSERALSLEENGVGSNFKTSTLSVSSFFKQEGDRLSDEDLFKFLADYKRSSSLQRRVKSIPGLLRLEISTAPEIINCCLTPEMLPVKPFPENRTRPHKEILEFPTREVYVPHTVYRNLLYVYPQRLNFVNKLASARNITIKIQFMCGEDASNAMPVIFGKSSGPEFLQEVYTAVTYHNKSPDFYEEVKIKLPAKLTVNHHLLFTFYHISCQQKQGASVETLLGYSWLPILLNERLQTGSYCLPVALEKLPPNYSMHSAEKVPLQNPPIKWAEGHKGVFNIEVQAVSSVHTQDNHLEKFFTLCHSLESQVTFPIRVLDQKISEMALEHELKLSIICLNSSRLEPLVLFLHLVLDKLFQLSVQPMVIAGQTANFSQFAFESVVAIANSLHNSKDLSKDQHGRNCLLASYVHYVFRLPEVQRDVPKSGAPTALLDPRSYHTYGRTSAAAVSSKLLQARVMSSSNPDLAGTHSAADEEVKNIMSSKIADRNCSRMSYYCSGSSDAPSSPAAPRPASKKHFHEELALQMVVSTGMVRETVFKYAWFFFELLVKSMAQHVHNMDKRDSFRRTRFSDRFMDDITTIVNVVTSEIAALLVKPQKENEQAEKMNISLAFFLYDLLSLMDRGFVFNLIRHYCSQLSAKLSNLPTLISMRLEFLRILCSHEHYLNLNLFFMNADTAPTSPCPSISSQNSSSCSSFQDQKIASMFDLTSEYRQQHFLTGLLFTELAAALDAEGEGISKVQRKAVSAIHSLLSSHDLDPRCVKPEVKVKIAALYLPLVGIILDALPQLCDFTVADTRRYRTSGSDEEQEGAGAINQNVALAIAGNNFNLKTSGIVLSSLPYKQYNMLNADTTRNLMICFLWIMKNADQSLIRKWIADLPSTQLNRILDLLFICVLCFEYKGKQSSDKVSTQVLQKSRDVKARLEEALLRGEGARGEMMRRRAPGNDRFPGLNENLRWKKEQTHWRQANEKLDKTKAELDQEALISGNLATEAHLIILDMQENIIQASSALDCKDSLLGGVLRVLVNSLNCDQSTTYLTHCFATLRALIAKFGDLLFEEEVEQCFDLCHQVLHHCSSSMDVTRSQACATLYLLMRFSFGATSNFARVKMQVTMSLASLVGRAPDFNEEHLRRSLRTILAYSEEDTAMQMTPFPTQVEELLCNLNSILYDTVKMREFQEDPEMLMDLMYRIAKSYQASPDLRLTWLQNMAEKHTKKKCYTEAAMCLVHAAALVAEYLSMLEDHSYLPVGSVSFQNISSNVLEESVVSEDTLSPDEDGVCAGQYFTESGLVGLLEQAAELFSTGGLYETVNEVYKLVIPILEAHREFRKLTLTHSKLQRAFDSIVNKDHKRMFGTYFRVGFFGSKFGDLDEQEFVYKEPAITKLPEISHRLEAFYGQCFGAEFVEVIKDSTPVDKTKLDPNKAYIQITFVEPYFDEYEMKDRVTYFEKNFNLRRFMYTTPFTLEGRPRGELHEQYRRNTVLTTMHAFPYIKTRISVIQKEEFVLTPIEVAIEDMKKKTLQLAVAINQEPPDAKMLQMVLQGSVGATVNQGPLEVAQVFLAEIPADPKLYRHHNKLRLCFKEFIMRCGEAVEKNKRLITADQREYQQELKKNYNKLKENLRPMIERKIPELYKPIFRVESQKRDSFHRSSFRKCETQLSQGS
inactive: erlotinib -0.001 | [1] -0.073 | [2] -0.016 | [3] 0.018 | [4] 0.005 | [5] 0.017 | [6] -0.023 | [7] 0.04 | [8] -0.021 | IRAK-1-4 Inhibitor I 0.014 | ibrutinib -0.033 | [9] -0.012 | ralimetinib 0.03 | [10] 0.047 | [11] 0.003 | [12] -0.005 | [13] 0.022 | [14] 0.004 | [15] 0.057 | [16] -0.011

DNAJC3 (UniProt Q13217)
Chain of UniProt Q13217 (Q13217 whole entry, looked up): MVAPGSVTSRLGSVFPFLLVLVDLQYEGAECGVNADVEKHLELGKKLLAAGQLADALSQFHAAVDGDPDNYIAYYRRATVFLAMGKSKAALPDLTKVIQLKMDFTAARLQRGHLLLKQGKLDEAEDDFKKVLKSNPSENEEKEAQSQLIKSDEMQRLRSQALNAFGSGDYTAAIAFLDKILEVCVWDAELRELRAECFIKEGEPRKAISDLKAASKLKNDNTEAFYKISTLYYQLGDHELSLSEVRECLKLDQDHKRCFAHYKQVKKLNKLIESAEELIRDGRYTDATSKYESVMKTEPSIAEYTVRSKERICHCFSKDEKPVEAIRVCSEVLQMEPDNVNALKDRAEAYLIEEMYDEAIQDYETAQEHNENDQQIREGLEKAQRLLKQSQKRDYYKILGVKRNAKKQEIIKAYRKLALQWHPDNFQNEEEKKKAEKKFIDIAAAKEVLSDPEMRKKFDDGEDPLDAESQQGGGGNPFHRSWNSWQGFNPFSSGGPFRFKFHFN
inactive: erlotinib -0.002 | [1] -0.057 | [2] 0.06 | [3] 0.008 | [4] -0.021 | [5] -0.032 | [6] -0.02 | [7] -0.033 | [8] -0.047 | IRAK-1-4 Inhibitor I 0.011 | ibrutinib 0.009 | [9] -0.004 | ralimetinib -0.022 | [10] 0.007 | [11] -0.021 | [12] 0.024 | [13] 0.006 | [14] -0.011 | [15] -0.054 | [16] -0.018

CXorf38 (UniProt Q8TB03)
inactive: erlotinib 0.068 | [1] 0.067 | [2] -0.003 | [3] 0.01 | [4] 0.042 | [5] 0.013 | [6] 0.012 | [7] -0.058 | [8] -0.031 | IRAK-1-4 Inhibitor I 0.026 | ibrutinib 0.054 | [9] 0.015 | ralimetinib -0.008 | [10] -0.007 | [11] 0.062 | [12] -0.095 | [13] 0.016 | [14] -0.002 | [15] -0.015 | [16] 0.025

CSNK1E (UniProt P49674)
Chain of UniProt P49674 (P49674 whole entry, looked up): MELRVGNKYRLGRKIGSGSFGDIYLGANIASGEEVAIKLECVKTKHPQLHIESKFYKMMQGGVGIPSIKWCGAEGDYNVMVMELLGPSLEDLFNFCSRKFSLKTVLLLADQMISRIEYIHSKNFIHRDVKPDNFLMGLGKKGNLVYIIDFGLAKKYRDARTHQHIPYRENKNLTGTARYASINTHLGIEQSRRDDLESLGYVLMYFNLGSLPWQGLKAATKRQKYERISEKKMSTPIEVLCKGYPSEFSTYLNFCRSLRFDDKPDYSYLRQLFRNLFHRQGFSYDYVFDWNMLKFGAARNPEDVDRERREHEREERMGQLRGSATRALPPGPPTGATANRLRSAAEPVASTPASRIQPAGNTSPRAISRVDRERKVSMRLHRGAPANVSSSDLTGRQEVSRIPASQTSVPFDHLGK
inactive: erlotinib -0.003 | [1] 0.006 | [2] 0.161 | [3] 0.047 | [4] 0.018 | [7] -0.056 | [8] 0.009 | IRAK-1-4 Inhibitor I -0.032 | ibrutinib 0.029 | [9] 0.287 | ralimetinib 0.208 | [10] -0.026 | [11] -0.04 | [12] -0.012 | [13] -0.064 | [14] -0.049 | [15] -0.028 | [16] -0.039
active: [5] 0.297 | [6] 0.345

CORO7 isoform 3 (UniProt P57737)
Chain of UniProt P57737 (P57737 whole entry, looked up): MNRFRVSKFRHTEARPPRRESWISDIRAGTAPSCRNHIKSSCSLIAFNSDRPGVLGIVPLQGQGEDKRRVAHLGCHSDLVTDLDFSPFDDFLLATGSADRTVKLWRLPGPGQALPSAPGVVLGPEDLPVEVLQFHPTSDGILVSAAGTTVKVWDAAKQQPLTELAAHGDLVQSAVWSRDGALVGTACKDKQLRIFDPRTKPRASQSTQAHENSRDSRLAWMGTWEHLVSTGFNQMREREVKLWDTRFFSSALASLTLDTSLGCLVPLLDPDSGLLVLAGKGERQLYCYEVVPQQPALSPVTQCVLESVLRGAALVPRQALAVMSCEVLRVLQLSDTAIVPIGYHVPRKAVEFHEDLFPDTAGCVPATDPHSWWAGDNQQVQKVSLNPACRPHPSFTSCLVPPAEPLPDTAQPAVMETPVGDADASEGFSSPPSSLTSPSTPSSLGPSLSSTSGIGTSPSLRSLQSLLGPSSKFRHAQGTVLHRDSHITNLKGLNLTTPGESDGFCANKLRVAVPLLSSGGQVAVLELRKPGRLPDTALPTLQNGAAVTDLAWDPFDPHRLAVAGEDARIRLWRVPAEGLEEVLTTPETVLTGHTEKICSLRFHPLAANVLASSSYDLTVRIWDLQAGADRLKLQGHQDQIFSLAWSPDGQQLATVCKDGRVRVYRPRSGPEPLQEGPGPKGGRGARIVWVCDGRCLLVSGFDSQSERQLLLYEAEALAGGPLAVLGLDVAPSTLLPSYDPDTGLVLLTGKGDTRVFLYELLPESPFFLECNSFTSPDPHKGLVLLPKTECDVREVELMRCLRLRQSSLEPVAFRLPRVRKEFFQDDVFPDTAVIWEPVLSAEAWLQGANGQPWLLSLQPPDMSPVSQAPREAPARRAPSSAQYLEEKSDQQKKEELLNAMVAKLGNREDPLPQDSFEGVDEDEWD
inactive: erlotinib 0.035 | [1] -0.009 | [2] -0.079 | [3] 0.013 | [4] 0 | [5] 0.016 | [6] -0.016 | [7] 0.009 | [8] 0.026 | IRAK-1-4 Inhibitor I -0.04 | ibrutinib -0.01 | [9] 0.002 | ralimetinib 0.016 | [10] 0.031 | [11] 0.009 | [12] -0.013 | [13] -0.006 | [14] -0.006 | [15] 0.02 | [16] 0.005

CNIH4 (UniProt Q9P003)
Chain of UniProt Q9P003 (Q9P003 whole entry, looked up): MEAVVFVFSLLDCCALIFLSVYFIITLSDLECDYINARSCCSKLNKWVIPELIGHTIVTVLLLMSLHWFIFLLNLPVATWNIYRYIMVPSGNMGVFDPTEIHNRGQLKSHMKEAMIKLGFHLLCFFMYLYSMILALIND
inactive: erlotinib 0.049 | [1] -0.139 | [2] -0.06 | [3] 0.129 | [4] -0.071 | [5] -0.022 | [6] -0.162 | [7] 0.01 | [8] -0.131 | IRAK-1-4 Inhibitor I -0.078 | ibrutinib 0.13 | [9] -0.014 | ralimetinib 0.006 | [10] -0.152 | [11] 0.278 | [12] 0.066 | [13] -0.115 | [14] -0.008 | [15] 0.211 | [16] -0.024

CIC (UniProt I3L2J0)
inactive: erlotinib 0.013 | [1] -0.248 | [2] 0.079 | [3] 0.122 | [4] 0.027 | [5] -0.047 | [6] -0.062 | [7] 0.005 | [8] -0.04 | IRAK-1-4 Inhibitor I 0.04 | ibrutinib 0.036 | [9] 0.044 | ralimetinib 0.055 | [10] -0.083 | [11] 0.013 | [12] 0.054 | [13] -0.044 | [14] 0.029 | [15] 0.02 | [16] 0.028
